This note sets out measurements from ChEMBL document CHEMBL3433997, “St. Jude Leishmania screening dataset” (2016).

Holding throughout (format): functional
The target of assay [1] is Solute carrier family 2, facilitated glucose transporter member 1 (Homo sapiens) (UniProt P11166). As to the kind of experiment: ST_JUDE_LEISH: Cytotoxicity at 2uM final concentration against transgenic Leishmania Mexicana promastigotes LmGLUT1 that are glucose transport deficient and complemented with the human glucose transporter GLUT1. Activity is measured by DNA content using SYBR green in vitro.

Assay [2] addresses Hexose transporter 1 (Plasmodium falciparum) (UniProt O97467). Put plainly: ST_JUDE_LEISH: Cytotoxicity at 2uM final concentration against transgenic Leishmania Mexicana promastigotes LmPfHT that are glucose transport deficient and complemented with the Plasmodium falciparum hexose transporter. Activity is measured by DNA content using SYBR green in vitro.
In assay [3] the target is Glucose transporter (Leishmania mexicana) (UniProt O61059). As to the kind of experiment: ST_JUDE_LEISH: Cytotoxicity at 2uM final concentration against transgenic Leishmania Mexicana promastigotes LmGT2 that are glucose transport deficient and complemented with the L. Mexicana glucose transporter 2. Activity is measured by DNA content using SYBR green in vitro.

Chain of Solute carrier family 2, facilitated glucose transporter member 1 (Homo sapiens) (P11166 whole entry): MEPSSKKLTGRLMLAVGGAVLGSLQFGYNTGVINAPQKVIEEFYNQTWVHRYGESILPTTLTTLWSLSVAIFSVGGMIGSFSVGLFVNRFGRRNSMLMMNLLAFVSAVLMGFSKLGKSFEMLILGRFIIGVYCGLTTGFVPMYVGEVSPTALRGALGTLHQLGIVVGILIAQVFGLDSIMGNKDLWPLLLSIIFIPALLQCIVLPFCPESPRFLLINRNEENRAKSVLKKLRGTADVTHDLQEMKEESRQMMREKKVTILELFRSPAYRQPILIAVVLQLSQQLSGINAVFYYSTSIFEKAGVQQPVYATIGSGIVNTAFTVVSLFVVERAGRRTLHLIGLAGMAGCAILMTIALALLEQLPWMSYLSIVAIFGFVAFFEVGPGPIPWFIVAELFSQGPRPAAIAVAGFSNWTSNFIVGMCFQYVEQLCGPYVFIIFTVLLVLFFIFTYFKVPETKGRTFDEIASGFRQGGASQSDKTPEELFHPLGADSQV

In the case of `COc1ccc2[nH]c(C(=O)Nc3ccc4[nH]c(-c5ccccc5)nc4c3)cc2c1`, the inhibition (usually the change of the read-out against control, counted positive when it falls) is 4.44% in assay [1], 2.1% in assay [2] and 0.82% in assay [3].
For `CN(c1ccc2c(c1)nc(NCc1ccc(F)cc1)n2C)c1ccnc(Nc2ccc(CS(C)(=O)=O)cc2)n1`, in that order: -0.61%, -0.52% and -1.02%.
In the same order, the values of `NCC1CCCN1Cc1cccc(-c2ccc(-c3nc4ccccc4[nH]3)s2)c1` (configuration not stated) are 9.15%, 8.03% and 7.51%.
For `Cc1nc(C)c(-c2ccc(Oc3ccc(OC(F)(F)F)cc3)cc2)c(OC(=O)c2ccc(CN(C)C)cc2)c1Cl`, in that order: 10.9%, 8.12% and 8.96%.
As for `Cc1[nH]n(-c2cccc(C(F)(F)F)c2)c(=O)c1-c1ccc(Cl)cc1`, the figures for the inhibition in assay [1], in assay [2] and in assay [3] were 3.56%, 6.35% and 5.69%, respectively.
In the same order, the values of `O=C(/C=C/c1ccc(Cl)c(Cl)c1)NCCCCCN1CCC(NC(=O)c2ccc3ccccc3c2)CC1` are 0.51%, 0.83% and 1.46%.
In the same order, the values of `O=C(Nc1cccc(-c2cccc(-c3ccc(F)cc3)n2)c1)c1ccc([N+](=O)[O-])o1` are 9.83%, 11.4% and 1.35%.
For `CN(C)Cc1cccc(-c2ccc(Nc3nccc(NCC(O)c4ccccc4)n3)cc2)c1` (configuration not stated), in that order: 2.6%, 3.43% and 3.53%.
Take `COc1ccc(CCNC(=O)c2ccccc2O)cc1-c1ccc(C(C)(C)C)cc1`: the inhibition in assay [1] was found to be 4.03%; in assay [2] it was 2.33%; in assay [3] it was 3.39%.
Regarding `O=C(Nc1ccc(Br)cc1)c1cc(Br)ccc1NS(=O)(=O)c1cc(C(F)(F)F)cc(C(F)(F)F)c1`, the inhibition in assay [1] was -2.23%; in assay [2], 0.04%; in assay [3], -0.28%.
For `CCCC(C)Nc1nc(C)cc(NCCC(=O)Nc2ccccc2)n1` (configuration not stated), in that order: 6.84%, 8.38% and 2.55%.
For `Ic1cc(CNC2CCCCC2)ccc1OCc1cccc(COc2ccc(CNC3CCCCC3)cc2I)c1`, in that order: 4.09%, 3.76% and 2.65%.
In the same order, the values of `CCN(CC)CCOc1ccc(C(O)(C#CC(O)(c2ccc(C)cc2)c2ccc(OCCN(CC)CC)cc2)c2ccc(C)cc2)cc1` (configuration not stated) are 7.79%, 8.63% and 1.02%.
As to `O=C1CCCN1CCCNCc1ccc(-c2cccc(-c3nc4ccccc4[nH]3)c2)cc1`, the results for the inhibition in assay [1], in assay [2] and in assay [3] were 4.17%, 3.74% and 4.94%, respectively.
As to `O=C(Nc1ccc(Cl)cc1)Nc1cccc(CCNCc2ccccc2)c1`, the inhibition amounted to 0.95% in assay [1], 0.57% in assay [2] and 1.38% in assay [3].
In the same order, the values of `O=C(CC1CCCC1)Nc1ccc2c(c1)CCC2` are 2.83%, 3.17% and 1.69%.
For `O=C(/C=C/c1ccc(Cl)c(Cl)c1)NCCCCCN1CCC(NC(=O)Nc2ccc(C(F)(F)F)cc2)C1` (configuration not stated), in that order: -0.17%, -0.88% and -3.22%.
For `CC(C)c1ccc(NC(=O)Nc2ccc(CCNCCCc3ccccc3)cc2)cc1`, in that order: 0.62%, 0.01% and 0.36%.
Take `CO/C(=C\C=C\c1cc2cc(Cl)c(Cl)cc2[nH]1)C(=O)NCCCN1CCN(c2cccc(O)c2)CC1`: the inhibition was 10.4% in assay [1], 11.7% in assay [2] and 11.8% in assay [3].
For `CN1CCN(c2ccc(-c3cccc(NC(=O)c4cccc(Cl)c4)c3)nn2)CC1`, in that order: 2.62%, 1.54% and 3.23%.
For `CN1CCC(NCc2ccc(-c3cccc(-c4nc5ccccc5[nH]4)c3)cc2)CC1`, in that order: 1.67%, 2.05% and 1.64%.
In the same order, the values of `CC(CN(C)C)Oc1ccc2nc(-c3cccc(OCc4ccccc4)c3)[nH]c2c1C#N` (configuration not stated) are -1.18%, 0.94% and 0.08%.
Regarding `CC(C)(C)c1cc(C(=O)N2CCN(c3nccnc3C#N)CC2)n(Cc2ccccc2)n1`, the inhibition is 1.68% in assay [1], 1.96% in assay [2] and 1.02% in assay [3].
For `CCN(CC)CCn1c2ccccc2c2ccc(C(=O)Nc3ccc4sc(C)nc4c3)cc21`, in that order: 13.2%, 11.9% and 8.05%.
In the same order, the values of `CCC(CC)(CCC#N)CN(C[C@@H](O)[C@H](Cc1ccccc1)NC(=O)OC(C)(C)C)S(=O)(=O)c1ccc(OC)cc1` are -0.65%, 0.74% and 0.65%.
For `Cc1noc(C)c1-c1cccc(CNCc2cccc(-c3ccc(-c4nc5ccccc5[nH]4)cc3)c2)c1`, in that order: 0.58%, -1.28% and -1.53%.
Take `Cc1ccc(NC(=O)c2cccc(CN3CCCN(Cc4cccc(O)c4)CC3)c2)cc1C`: the inhibition in assay [1] was determined as 4.69%; in assay [2] it was 3.38%; in assay [3] it was 4.38%.
Turning to `Cc1nn(CC(C)C)c2sc(C(=O)N3CCN(S(=O)(=O)c4ccc(C#N)cc4)CC3)cc12`, the inhibition in assay [1] was 10.3%; in assay [2], 8.28%; in assay [3], 5.07%.
For `CN(C)CCOc1ccc(-c2cc(-c3ccncc3)c(-c3ccc(Cl)c(O)c3)[nH]2)cc1`, in that order: 1.45%, 1.71% and 1.4%.
Regarding `OC(c1ccccc1)C1CN(CCC2CC3CCC2C3)CCC1(O)c1ccccc1` (configuration not stated), the inhibition is -0.77% in assay [1], -3.69% in assay [2] and -3.24% in assay [3].
In the same order, the values of `CC(=O)Nc1cc(C(=O)Nc2cccc(-c3cccc(-c4nc5cc(C(F)(F)F)ccc5[nH]4)c3)c2)ccc1C` are 7.57%, 6.52% and 1.84%.
For `O=C(/C=C/c1ccc(Cl)c(Cl)c1)N1CCC(CCN2CCC(c3c[nH]c4ccncc34)CC2)CC1`, in that order: 3.03%, 4.39% and 6.65%.
In the same order, the values of `COc1ccc(C(=O)N2CCC3(CC2)C(=O)N(CC(=O)NC2CCCCC2)CN3c2ccccc2)c(OC)c1` are 3.74%, 3.6% and 4.38%.
`Cc1ccc(Cc2c[nH]c(NCCSCc3ccc(CN4CCOCC4)o3)nc2=O)cn1`: the values for the inhibition in assay [1], in assay [2] and in assay [3] were 2.52%, 0.59% and 3.98%, respectively.
